Reference: PubChem BioAssay AID1456 (Vanderbilt High Throughput Screening Facility, 2008)
Screen size: about 190,000 compounds; about 4,100 (2.2%) were called active.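 The calls were made as follows: active = thallium flux slope and its plate-corrected score both differing from the plate sample mean at a set confidence after two filtering rounds, in either direction; inactive = the rest.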 What follows is part of a selection rich in actives, with near analogues and random picks from the rest.

biological target: Solute carrier family 12 member 5 (Homo sapiens) (UniProt Q9H2X9); assay: modulation of human KCC2 ion transport – cell-based, HEK293 KCC2, FluoZin-2 fluorescence, MLSMR, primary screen (AID 1456); settings: KCC2 cells, thallium flux FluoZin-2 fluorescence; at 10 µM;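 also: slope of fluorescence scaled to starting intensity during 10 to 20 s after thallium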
Sequence (Q9H2X9 whole entry, looked up): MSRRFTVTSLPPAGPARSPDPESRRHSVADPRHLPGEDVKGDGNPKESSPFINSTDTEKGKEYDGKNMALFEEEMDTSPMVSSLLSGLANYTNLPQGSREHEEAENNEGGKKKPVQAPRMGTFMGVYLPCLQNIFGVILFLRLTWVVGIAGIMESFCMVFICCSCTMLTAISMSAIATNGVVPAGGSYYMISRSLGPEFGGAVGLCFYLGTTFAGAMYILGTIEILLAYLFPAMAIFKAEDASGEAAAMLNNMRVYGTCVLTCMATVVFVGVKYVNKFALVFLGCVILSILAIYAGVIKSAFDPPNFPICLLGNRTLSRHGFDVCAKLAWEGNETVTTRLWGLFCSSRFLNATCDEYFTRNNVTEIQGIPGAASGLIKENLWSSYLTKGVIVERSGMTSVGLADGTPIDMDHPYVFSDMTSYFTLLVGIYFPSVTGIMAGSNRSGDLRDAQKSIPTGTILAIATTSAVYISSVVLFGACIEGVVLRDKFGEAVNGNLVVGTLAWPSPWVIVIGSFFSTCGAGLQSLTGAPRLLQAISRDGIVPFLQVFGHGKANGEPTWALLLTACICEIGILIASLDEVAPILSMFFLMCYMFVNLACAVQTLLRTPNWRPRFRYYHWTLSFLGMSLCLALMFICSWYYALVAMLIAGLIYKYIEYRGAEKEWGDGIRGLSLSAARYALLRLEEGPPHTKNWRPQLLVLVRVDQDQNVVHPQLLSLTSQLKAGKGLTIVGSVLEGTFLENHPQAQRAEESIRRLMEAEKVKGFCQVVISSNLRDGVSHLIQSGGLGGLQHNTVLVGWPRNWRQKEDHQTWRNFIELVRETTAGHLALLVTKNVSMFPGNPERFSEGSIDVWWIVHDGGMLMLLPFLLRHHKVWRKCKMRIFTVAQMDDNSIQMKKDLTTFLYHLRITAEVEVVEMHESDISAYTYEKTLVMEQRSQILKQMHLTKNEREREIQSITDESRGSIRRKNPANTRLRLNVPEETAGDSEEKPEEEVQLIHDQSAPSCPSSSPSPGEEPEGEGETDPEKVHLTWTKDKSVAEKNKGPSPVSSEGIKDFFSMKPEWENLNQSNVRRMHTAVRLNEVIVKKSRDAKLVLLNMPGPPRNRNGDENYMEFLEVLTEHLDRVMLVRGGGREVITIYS

SMILES	B-score of Tl+ flux slope (higher = more flux/activation; lower = inhibition)
CS(=O)(=O)c1ccc(Cl)c(NC(=O)Nc2ccccc2)c1	-0.0556 (inactive)
Cc1cccc(N2CCN(Cc3nc(C4CC4)no3)CC2)n1	-0.346 (inactive)
Cc1cc(Nc2ccc(N3CCOCC3)cc2)c2cccc(C)c2n1	-2.79 (inactive)
O=S(=O)(Nc1n[nH]c(C(F)(F)F)n1)c1ccccc1	-2.65 (inactive)
CCC1(C)Cc2c(sc3[nH]c(=S)n(Cc4ccccc4)c(=O)c23)CO1 (stereo unspecified)	35.8 (active)
CCCCCC(=O)NC(=S)NNC(=O)c1ccc([N+](=O)[O-])cc1	11.7 (active)
Cc1cccc(C2C3=C(CCCC3=O)N=C3c4ccccc4C(=O)C32)c1 (stereo unspecified)	1.41 (inactive)
CCOc1cccc(/C=N/N2C(=O)CSC2=S)c1O	5.34 (active)
O=C(CN1C(=O)/C(=C/c2ccccc2F)Sc2ccccc21)NCc1cccnc1	-1.86 (inactive)
CN(C)S(=O)(=O)c1cccc(C(=O)Nc2cccnc2)c1	0.857 (inactive)
O=C(NCc1cccs1)C1CCN(S(=O)(=O)c2ccc(Cl)cc2)CC1	-0.17 (inactive)
CC(C)(C)c1ccc(C(=O)NCC(=O)OCN2C(=O)c3ccccc3C2=O)cc1	2.84 (active)
Cc1nnc2n1N=C(c1ccc3c(c1)NC(=O)CO3)CS2	-0.931 (inactive)
Nc1scc[n+]1Cc1cccc2cccnc12	-0.326 (inactive)
O=c1[nH]c2cccnc2n1-c1ccc([N+](=O)[O-])cc1	1.09 (inactive)
CC1(C)CC(CNCCC(c2ccc(F)cc2)c2ccco2)CCO1 (stereo unspecified)	-2.25 (inactive)
O=C(Nc1nnc(-c2ccco2)o1)c1ccc(S(=O)(=O)N2CCOCC2)cc1	-0.75 (inactive)
NS(=O)(=O)c1ccc(CNC(=O)c2cnccn2)cc1	1.11 (inactive)
O=C(Nc1ccc2nccnc2c1)c1ccco1	0.0364 (inactive)
CN(c1ccccc1)c1ccc(/C=c2\s/c(=C(/C#N)C(=O)C(C)(C)C)n(Cc3ccco3)c2=O)cc1	0.174 (inactive)
COc1ccccc1P(=O)(c1ccccc1)c1ccccc1NC(C)=O (stereo unspecified)	0.0591 (inactive)

SMILES	B-score of Tl+ flux slope (higher = more flux/activation; lower = inhibition)
O=c1c2ccccc2cnn1Cc1n[nH]c(=S)n1-c1ccccc1F	0.755 (inactive)
CCc1ccc(NC(=O)N[C@H](C(=O)O)C(C)CC)cc1 (stereo partly specified)	1.5 (inactive)
CCCNc1ncnc2sc(C)c(C)c12	-0.897 (inactive)
C/C=N/N(c1ccccc1)c1ccccc1	0.121 (inactive)
O=C(COc1ccccc1[N+](=O)[O-])N/N=C/c1ccc[nH]1	1.37 (inactive)
CCN(CC)S(=O)(=O)c1cccc(C(=O)Nc2ccccc2)c1	0.179 (inactive)
CCCc1nc2c(C)cc(-c3nc4ccccc4n3C)cc2n1Cc1ccc(-c2ccccc2C(=O)O)cc1	-4.55 (active)
Cn1c(=O)c2c(ncn2CCc2ccccc2)n(C)c1=O	-0.25 (inactive)
Cc1ccc(N=Cc2c(O)cc(C)oc2=O)c(C)c1	1.91 (inactive)
O=C(O)CCSc1nnc(-c2ccccc2)n1-c1ccccc1	0.407 (inactive)
CSc1sc(C(=O)NNC(=O)c2ccc(Cl)cc2)c2c1C=CCC2	12.5 (active)
O=c1oc2ccccc2cc1-c1cn(-c2ccccc2)c(=S)[nH]1	7.21 (active)
FC(F)Oc1ccccc1NC(=S)Nc1cccc(Cl)c1Cl	6.89 (active)
CCc1ccccc1NC(=O)CSc1nnc(CCNC(=O)OC(C)(C)C)o1	-1.55 (inactive)
COC(=O)c1sccc1NC(=O)c1cc(OC)c(OC)c(OC)c1	-5.91 (active)
O=C(Nc1cc(C(F)(F)F)ccc1Cl)C(=O)N1CCCCC1	0.245 (inactive)
COc1ccc(C(=O)NNc2cc(C)nc(NNC(=O)c3ccc(OC)cc3)n2)cc1	-0.94 (inactive)
S=C(NCc1cccnc1)Nc1ccc(Cl)cc1Cl	0.543 (inactive)
O=S(=O)(NCc1ccco1)c1cnc(Cl)c(Cl)c1	-2.3 (inactive)
COC(=O)c1nc2ccccc2s1	-0.0154 (inactive)
CC(=O)c1sc(NC(=O)CCCOc2ccccc2C)nc1C	0.355 (inactive)

SMILES	B-score of Tl+ flux slope (higher = more flux/activation; lower = inhibition)
Cc1ccccc1Cn1c2ccccc2c2cnn(CC(=O)NCc3ccco3)c(=O)c21	-0.21 (inactive)
O=C(c1ccc(F)cc1)N1CCC(n2nnc3ccccc32)CC1	1.38 (inactive)
O=C(CCCN1C(=O)/C(=C\c2ccccc2)SC1=S)Nc1ccccc1O	0.281 (inactive)
CNC1(c2nnnn2-c2c(C)cccc2C)CCOC(C)(C)C1 (stereo unspecified)	-0.333 (inactive)
Cc1ccc(-c2nnn(CC(=O)N(Cc3ccco3)C(C(=O)NC(C)(C)C)c3ccncc3)n2)o1 (stereo unspecified)	-1.04 (inactive)
CC(C)N1CCC(=NNc2ccc([N+](=O)[O-])cc2S(=O)(=O)N2CCOCC2)CC1	0.0282 (inactive)
COc1cc2[nH]c(=S)n(Cc3ccc(F)cc3)c(=O)c2cc1OC	0.913 (inactive)
CN(C)S(=O)(=O)c1ccc(Cl)c(NC(=O)COC(=O)CC(NC(N)=O)c2ccc(Cl)cc2)c1 (stereo unspecified)	-0.372 (inactive)
CC(=O)Nc1ccc(C(=O)/C=C/c2ccc[nH]2)cc1	0.0206 (inactive)
COc1ccc(NC(=O)N2CCC(Cc3ccccc3)CC2)cc1	-5.5 (active)
Cc1ccc(OCc2n[nH]c(=S)n2-c2ccc(C)cc2)cc1	13.5 (active)
O=C(CC1C(=O)NCCN1Cc1ccc(-c2ccccc2)cc1)NCC1CCOCC1 (stereo unspecified)	0.966 (inactive)
O=C(CN1CCN(c2ccc(Cl)cc2)CC1)NCc1cccs1	-1.03 (inactive)
Cc1ccc(-c2nc(SCC(=O)Nc3ccccc3OC(F)F)c3c(C)c(C(=O)O)sc3n2)cc1	-0.62 (inactive)
N#Cc1nc(-c2ccc(OCc3ccccc3)cc2)oc1NCCCN1CCOCC1	0.37 (inactive)
O=C(c1cc(COc2c(F)cccc2F)on1)N1CCSCC1	-0.926 (inactive)
O=C(NCCCn1ccnc1)C(=O)NCC1OCCN1S(=O)(=O)c1cc(F)ccc1F (stereo unspecified)	-0.0662 (inactive)
CC(C)C(NC(=O)c1ccc(Cl)cc1)C(=O)O (stereo unspecified)	1.28 (inactive)
COC(=O)c1c(C)oc(C)c1S(=O)(=O)NCc1ccc(Cl)cc1	-0.208 (inactive)
